Records with an inconclusive call do not appear. Activity calls are given as the source filed them. Unless noted, cut-off not given; nearly all actives show AC50 up to about 30 µM.
Key:
[1] = compounds altering circadian rhythm period length – cell-based, LOPAC library, luminescence reporter (AID 2774; call rule not given here;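 further: values are relative to mean of DMSO wells on each plate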); conditions: circadian reporter cells, at 7 µM, actives lie on both sides
[2] = compounds altering viability of human ES cells (AID 493140; call rule not given here;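 further: cells exposed to compounds for four days before counting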); conditions: human embryonic stem cell survival screen; stronger effect = higher value
[3] = test system: Hepatitis C virus NS3 helicase; experiment: blockers of NS3h binding to ssDNA – biochemical, fluorescence polarization, LOPAC1280 library, primary screen (AID 687035; in the data active means inhibition above about 37%); conditions: Purified HCV NS3 helicase, Cy5-dT15 ssDNA binding fluorescence polarization; stronger effect = higher value; concentration not given here
[4] = compounds altering Cy5-DNA-NS3h complex signal – biochemical, LOPAC1280, artefact control for HCV NS3 helicase inhibitor project (AID 687037; call rule not given here); conditions: Cy5-DNA-NS3h complex fluorescence interference counterscreen
[5] = blockers of cellular phospholipid synthesis – cell-based, LOPAC library, screen 4, primary screen (AID 1347384; call rule not given here); conditions: animal cells, phospholipid biosynthesis inhibition screen; at 10 µM
[6] = viability loss in pontine glioma line – cell-based, SU-DIPG-IV, MIPE4.0, CellTiter-Glo, qHTS, dose response (AID 1347063); conditions: CellTiter-Glo ATP luminescence;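 further: compound exposure lasted 48 hours before the viability readout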
[7] = viability loss in pontine glioma line – cell-based, SU-DIPG-XXV, MIPE5.0, CellTiter-Glo, qHTS, dose response (AID 1347065; cut-off not given, nearly all actives have AC50 up to about 26 µM;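 further: cells exposed to compound for 48 hours before ATP readout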); conditions: CellTiter-Glo ATP luminescence
[8] = growth inhibition of DIPG cells – cell-based, MIPE4.0 library, CellTiter-Glo luminescence, qHTS (AID 1347066); conditions: SU-DIPG-VI viability, CellTiter-Glo ATP luminescence;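 further: cells exposed to compound for 48 hours before readout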
[9] = JHH-DIPG-1 glioma cell viability, MIPE5.0 library, CellTiter-Glo luminescence, qHTS (AID 1347067; cut-off not given, nearly all actives have AC50 up to about 26 µM;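 further: cells exposed to compound for 48 hours before readout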); conditions: JHH-DIPG-1 glioma viability, CellTiter-Glo ATP luminescence
[10] = compounds altering HSF1 focus formation in cells – imaging, Selleck Cancer Library (AID 1347162; in the data active means plate-normalised HSF1 focus index below about 0.46); conditions: human cells, HSF1 nuclear foci imaging, at 10 µM; SSMD: measured here: HSF1 foci SSMD mean; cell count: measured here: cell number; plate-normalised HSF1 focus index: stronger effect = lower value
[11] = viability loss in pontine glioma line – cell-based, SU-DIPG-XIII, MIPE5.0, CellTiter-Glo, qHTS, dose response (AID 1347064; cut-off not given, nearly all actives have AC50 up to about 23 µM;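 on AC50: cells exposed to compound for 48 hours before the viability read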); conditions: CellTiter-Glo ATP luminescence
[12] = molecular target: Mitogen-activated protein kinase 7 (Homo sapiens) (UniProt Q13164); experiment: Gal4-ERK5 driven luciferase induction – cell-based, HTS, primary screen (AID 1508626;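 active means luciferase signal above three times the same-plate solvent-only control wells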;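 further: luciferase driven by Gal4-ERK5 fusion binding five Gal4 sites before minimal TATA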); conditions: HeLa Gal4-ERK5 transactivation, 18 h, at 5 µM, stronger effect = higher value
Sequence of Mitogen-activated protein kinase 7 (Homo sapiens) (Q13164 whole entry, looked up, the tested form may be a part): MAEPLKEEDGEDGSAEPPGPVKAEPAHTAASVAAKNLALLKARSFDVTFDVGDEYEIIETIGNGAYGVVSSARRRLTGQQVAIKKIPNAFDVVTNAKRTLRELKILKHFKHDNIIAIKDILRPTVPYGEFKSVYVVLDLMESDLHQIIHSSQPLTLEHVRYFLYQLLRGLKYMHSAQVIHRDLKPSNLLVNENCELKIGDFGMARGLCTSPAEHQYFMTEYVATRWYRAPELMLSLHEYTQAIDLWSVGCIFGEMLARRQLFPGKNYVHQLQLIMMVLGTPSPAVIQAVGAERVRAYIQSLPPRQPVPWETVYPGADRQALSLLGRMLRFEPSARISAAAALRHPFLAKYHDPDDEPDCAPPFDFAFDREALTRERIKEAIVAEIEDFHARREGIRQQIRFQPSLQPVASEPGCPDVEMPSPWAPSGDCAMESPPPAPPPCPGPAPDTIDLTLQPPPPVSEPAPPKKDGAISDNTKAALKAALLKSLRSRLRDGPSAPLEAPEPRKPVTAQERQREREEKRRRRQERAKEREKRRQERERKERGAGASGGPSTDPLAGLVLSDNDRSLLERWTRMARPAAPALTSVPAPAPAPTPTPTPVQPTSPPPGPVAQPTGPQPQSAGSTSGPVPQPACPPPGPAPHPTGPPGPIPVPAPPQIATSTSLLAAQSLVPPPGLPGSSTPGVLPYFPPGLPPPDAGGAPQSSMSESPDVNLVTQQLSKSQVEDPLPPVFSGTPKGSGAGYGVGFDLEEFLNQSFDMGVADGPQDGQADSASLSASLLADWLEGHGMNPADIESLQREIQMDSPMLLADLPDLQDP

CNCCC(Oc1ccccc1OC)c1ccccc1 (stereo not drawn)
period change [1]: -0.31 h (inactive) | survival [2]: 0.917 (inactive) | inhibition [3]: -6% (inactive) | fluorescence ratio (interference) [4]: 0.9 (inactive) | outcome [5]: inactive

CC(C)C[C@H](NC(=O)[C@H](Cc1ccccc1)NC(=O)c1cnccn1)B(O)O
AC50 [6]: 0.00833 µM (active) | AC50 [7]: 0.00662 µM (active) | AC50 [8]: 0.0264 µM (active) | AC50 [9]: 0.0263 µM (active) | SSMD [10]: 3.94 | cell count [10]: 7530 | plate-normalised HSF1 focus index [10]: 1.14 (inactive)

Nc1ccn(C2CO[C@H](CO)O2)c(=O)n1 (stereo partly drawn)
outcome [6]: inactive | outcome [11]: inactive | outcome [7]: inactive | outcome [8]: inactive | outcome [9]: inactive

CC(=O)[C@H]1CC[C@H]2[C@@H]3CC=C4C[C@@H](O)CC[C@]4(C)[C@H]3CC[C@]12C
survival [2]: 9.33 (inactive) | outcome [6]: inactive | outcome [11]: inactive | outcome [8]: inactive | outcome [9]: inactive | luciferase signal [12]: 44 AU (inactive)

CCC(C)(Oc1ccc(C2(c3ccc(OC(C)(CC)C(=O)O)cc3)CCCCC2)cc1)C(=O)O (stereo not drawn)
outcome [6]: inactive | outcome [11]: inactive | outcome [7]: inactive | outcome [8]: inactive | outcome [9]: inactive

CCCCCCCCCCCCCCCC(=O)NCCO
period change [1]: 0.19 h (inactive) | survival [2]: 109 (inactive) | inhibition [3]: -7% (inactive) | fluorescence ratio (interference) [4]: 1 (inactive)

CS(=O)(=O)CCNCc1ccc(-c2ccc3ncnc(Nc4ccc(OCc5cccc(F)c5)c(Cl)c4)c3c2)o1
AC50 [6]: 11.8 µM (active) | AC50 [11]: 18.6 µM (active) | AC50 [7]: 13.2 µM (active) | AC50 [8]: 16.6 µM (active) | AC50 [9]: 20.9 µM (active)

O=C(O)C(=O)Nc1cccc(-c2nn[nH]n2)c1
outcome [6]: inactive | outcome [7]: inactive | outcome [8]: inactive | outcome [9]: inactive

COC(=O)C1=C(C)NC(C)=C(C(=O)OCCCN2CCC(c3ccccc3)(c3ccccc3)CC2)C1c1cccc([N+](=O)[O-])c1 (stereo not drawn)
outcome [6]: inactive | AC50 [11]: 13.2 µM (active) | AC50 [7]: 8.33 µM (active) | outcome [8]: inactive

Clc1ccc(Nc2nnc(Cc3ccncc3)c3ccccc23)cc1
outcome [11]: inactive | AC50 [7]: 20.9 µM (active) | outcome [8]: inactive | AC50 [9]: 18.6 µM (active) | SSMD [10]: 2.9 | cell count [10]: 7070 | plate-normalised HSF1 focus index [10]: 1.15 (inactive)

CC(=O)SC[C@@H](C)C(=O)N1CCC[C@H]1C(=O)N[C@@H](Cc1ccccc1)C(=O)O
outcome [6]: inactive | outcome [8]: inactive | outcome [9]: inactive

CSCC[C@H](NC(=O)[C@H](Cc1c[nH]c2ccccc12)NC(=O)CCNC(=O)OC(C)(C)C)C(=O)N[C@@H](CC(=O)O)C(=O)N[C@@H](Cc1ccccc1)C(N)=O
outcome [6]: inactive | outcome [11]: inactive | outcome [7]: inactive | outcome [8]: inactive | outcome [9]: inactive

CCN(CC)CCNC(=O)c1c(C)[nH]c(/C=C2\C(=O)Nc3ccc(F)cc32)c1C
AC50 [6]: 9.59 µM (active) | AC50 [11]: 7.42 µM (active) | AC50 [7]: 4.17 µM (active) | AC50 [8]: 21.5 µM (active) | AC50 [9]: 3.72 µM (active) | SSMD [10]: -0.842 | cell count [10]: 6750 | plate-normalised HSF1 focus index [10]: 0.967 (inactive) | outcome [5]: inactive

Cc1oc(=O)oc1CN1CCN(c2cc3c(cc2F)c(=O)c(C(=O)O)c2n3C(C)S2)CC1 (stereo not drawn)
outcome [6]: inactive | outcome [11]: inactive | outcome [7]: inactive | outcome [8]: inactive | outcome [9]: inactive

Cc1[nH]c(=O)c(C#N)cc1-c1ccc2nccn2c1
inhibition [3]: -1% (inactive) | fluorescence ratio (interference) [4]: 1 (inactive) | outcome [6]: inactive | outcome [7]: inactive | outcome [8]: inactive | outcome [9]: inactive | outcome [5]: inactive

NS(=O)(=O)c1cc(Cl)c(Cl)c(S(N)(=O)=O)c1
survival [2]: 2 (inactive) | outcome [6]: inactive | outcome [7]: inactive | outcome [8]: inactive | outcome [9]: inactive

CCOC(=O)[C@H](CCc1ccccc1)N[C@H]1CS[C@H](c2cccs2)CN(CC(=O)O)C1=O
AC50 [6]: 1.87 µM (active) | outcome [11]: inactive | outcome [7]: inactive | outcome [8]: inactive | outcome [9]: inactive

CCN[C@H]1C[C@H](C)S(=O)(=O)c2sc(S(N)(=O)=O)cc21
survival [2]: 14.7 (inactive) | outcome [6]: inactive | outcome [11]: inactive | outcome [7]: inactive | outcome [8]: inactive | outcome [9]: inactive | SSMD [10]: 2.68 | cell count [10]: 6990 | plate-normalised HSF1 focus index [10]: 1.14 (inactive)

CC1(COc2ccc(CC3SC(=O)NC3=O)cc2)CCCCC1 (stereo not drawn)
survival [2]: 117 (inactive)

Nc1ccn(C[C@@H](CO)OCP(=O)(O)O)c(=O)n1
outcome [6]: inactive | outcome [11]: inactive | outcome [7]: inactive | outcome [8]: inactive | outcome [9]: inactive

CC(C)OC(=O)C(C(=O)OC(C)C)=C1SC=CS1
outcome [6]: inactive

O=c1[nH]c(=O)n([C@H]2C[C@H](O)[C@@H](CO)O2)cc1I
outcome [6]: inactive | outcome [8]: inactive

Clc1ccc(C(Cn2ccnc2)OCc2c(Cl)cccc2Cl)c(Cl)c1 (stereo not drawn)
survival [2]: 13.2 (inactive) | AC50 [11]: 20.9 µM (active) | AC50 [7]: 23.5 µM (active)

CCCCN(CCCC)CC(O)c1cc(Cl)cc2c1-c1ccc(Cl)cc1/C2=C/c1ccc(Cl)cc1 (stereo not drawn)
AC50 [6]: 26.4 µM (active) | outcome [8]: inactive | AC50 [9]: 18.6 µM (active) | outcome [5]: inactive

COc1ccc(-c2ccc3cc(C(=O)O)ccc3c2)cc1C12CC3CC(CC(C3)C1)C2
outcome [6]: inactive | outcome [8]: inactive

Source: PubChem BioAssay
